In PubChem BioAssay AID504834 (National Center for Advancing Translational Sciences (NCATS), 2011):
Hit rate of the full screen: of about 320,000 compounds, about 22,000 (6.9%) were called active. A call without a number means that no potency is given here. Inconclusive results (about 27%) are left out. The sample holds actives, similar compounds and a random draw of the others, so the mix is not that of the screen. The call rests on the fitted dose curve; in most records, active means well fitted inhibition curve with a large enough effect; inconclusive means small, poorly fitted or top-dose-only effect, or another doubt; inactive means no such curve, though single readings can be large or run the other way.

assay: Primary qHTS for delayed death inhibitors of the malarial parasite plastid, 96 hour incubation; details: P. falciparum luciferase reporter growth; series mostly up to 28.7 µM
Outline: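 P. falciparum expressing integrated firefly luciferase, in erythrocytes at 2% hematocrit, 0.05% parasitemia, incubated with compounds 96 h at 37 C, 5% CO2. Growth inhibition read as loss of luminescence; two-generation exposure targets delayed-death apicoplast inhibitors.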
Potency means the concentration at half of the fitted maximal effect.

SMILES | Potency
CCN(C(=O)CSc1nc(N)cc(=O)[nH]1)C1CCS(=O)(=O)C1 (stereo not given) | inactive
COc1ccc2[nH]c(=O)c(C3c4cc(OC)c(OC)cc4CCN3C(=O)c3ccco3)cc2c1 (stereo not given) | inactive
Cc1cccc(N2C(=O)N3[C@H](c4ccc(F)cc4)[C@@H]4C(=O)N(C5CCCCC5)C(=O)[C@@H]4[C@]3(Cc3ccccc3)C2=O)c1 | 13.1 µM (active)
Cc1ccc(S(=O)(=O)NCCSC(C)(C)C)cc1 | inactive
Cc1ccc(-c2nc(CS(=O)CC(=O)N3CCN(c4ncccn4)CC3)c(C)o2)cc1 (stereo not given) | inactive
COc1ccccc1NC(=O)COC(=O)Cc1ccc(S(=O)(=O)N2CCCCC2)s1 | inactive
Cc1onc(-c2ccccc2)c1C(=O)N1CCN(S(=O)(=O)c2ccccc2C(F)(F)F)CC1 | inactive
CC(=O)c1ccc(N2CCN(CC(O)c3ccccc3)CC2)cc1 (stereo not given) | inactive
O=c1cc(Cl)c2ccccc2n1-c1ccccc1 | inactive
CC(=O)Nc1ccc(S(=O)(=O)Nc2nc(-c3ccc(C(C)(C)C)cc3)cs2)cc1 | 1.65 µM (active)
Cc1cccc(C(=O)NCC(=O)OCC(=O)N(C)CC(=O)Nc2ccccc2Cl)c1 | inactive
COc1ccc([C@H]2CC(=O)C=C(/C=C/c3ccc(Cl)cc3)C2)cc1 | inactive
COCCCn1c(SCC(=O)Nc2oc(C)c3c(C)n[nH]c(=O)c23)nc2sc3c(c2c1=O)CCC3 | inactive
COC(=O)N/N=C/c1c[n+]([O-])c2ccccc2[n+]1[O-] | inactive
COc1ccc(/C=C/C(=O)c2ccc(OC)cc2O)cc1 | inactive
CCc1cc(=O)oc2c(C)c(OCC(=O)N3CC[C@@]4(O)CCCC[C@H]4C3)ccc12 | inactive
COc1ccccc1N1CCN(C(=O)Cn2nnc(-c3cccs3)n2)CC1 | inactive
Cc1nnc(NC(=O)Nc2ccc(Cl)c(Cl)c2)s1 | inactive
Cn1c(SCC(=O)c2ccccc2)ncc(C(=O)Nc2ccc(F)cc2)c1=O | inactive
O=C(CCNC(=O)c1ccc(Br)cc1)Nc1cccc(S(=O)(=O)N2CCCCC2)c1 | inactive
COc1ccccc1NS(=O)(=O)c1ccc(C(=O)N2CCN(c3ccccc3O)CC2)cc1 | 11.7 µM (active)
O=C(CCc1ccc(S(=O)(=O)N2CCOCC2)cc1)Nc1ccc2ccccc2c1 | 5.22 µM (active)

SMILES | Potency
Cc1cccc(-c2nc(CS(=O)CC(=O)NC(C)CCc3ccccc3)c(C)o2)c1 (stereo not given) | inactive
Cc1cccc(-c2c(NC(=O)c3ccco3)oc3ccc(Cl)cc3c2=O)c1 | inactive
CC(=O)Nc1ccc(Oc2ccc3c(c2)C(=O)NC3=O)cc1 | inactive
COc1ccc(Cl)cc1NS(=O)(=O)c1cccc(C(=O)NC2CCC(O)CC2)c1 (stereo not given) | inactive
O=C(Nc1cccc(Cl)c1)c1cc([N+](=O)[O-])ccc1N1CCN(CCO)CC1 | 3.29 µM (active)
COc1ccnc2c1c(=O)n(Cc1cccc(F)c1)c(=O)n2C | inactive
O=C(NCCSc1ncc(-c2ccccc2)[nH]1)c1ccco1 | inactive
Cc1c(NC(=S)Nc2ccccc2)c(=O)n(-c2ccccc2)n1C | inactive
COc1ccc(/C=C2\SC(=S)N(CCC(=O)Nc3ccccn3)C2=O)cc1OC | inactive
COCC1CCN(C(=O)CCc2nnc(C3(c4ccc(Cl)cc4)CCC3)o2)C1 (stereo not given) | inactive
COc1ccc2c(C)cc3nnnn3c2c1 | inactive
CCOC(=O)c1c(NC(=O)NC(C)(C)C)sc2c1CCN(C)C2 | 4.15 µM (active)
CN(C)S(=O)(=O)c1ccc(C(=O)NCC(C)(C)N2CCOCC2)cc1 | inactive
CCOC(=O)N1CCN(S(=O)(=O)N2CCCC(C(=O)NCCCN3CCC(C)CC3)C2)CC1 (stereo not given) | inactive
C=CCN(C(=O)Cn1ncc2c1-c1cc(C)ccc1OC2)c1ccccc1 | 9.28 µM (active)
COc1cccc(-c2noc(C3CCCN(C(=O)c4ccc(F)cc4)C3)n2)c1 (stereo not given) | inactive
O=C1C2C3C=CC(C4CC34)C2C(=O)N1/N=C/c1ccc(-c2ccccc2[N+](=O)[O-])o1 (stereo not given) | 13.1 µM (active)
Cc1coc2c1c(C)cc1oc(=O)c(CC(=O)NCC(=O)N[C@H](C(=O)O)C(C)C)c(C)c12 | inactive
Cc1nc2ccccc2n1CC(=O)N/N=C/c1cccnc1 | inactive
Cc1ccc(CN2CCCC(C(=O)c3ccc4c(c3)OCO4)C2)cc1C (stereo not given) | inactive
CCn1ccnc1CNC(=O)CC1C(=O)NCCN1Cc1ccc(F)cc1Cl (stereo not given) | inactive
O=C(CSc1ncccn1)N1CCCC1 | inactive

SMILES | Potency
COc1ccc(-c2c3c(=O)n(C)c(=O)n(C)c3cn2-c2cccc(OC)c2)cc1 | inactive
CC(C)c1cc(C(=O)N/N=C/C(Br)=C/c2ccccc2)n[nH]1 | 3.29 µM (active)
CCc1ccc(OCC(=O)NCC(c2ccc(Cl)cc2)N2CCCCC2)cc1 (stereo not given) | inactive
CN1/C(=C\C(=O)c2cccnc2Cl)C(C)(C)c2ccccc21 | inactive
CCOC(=O)c1c(NC(=S)NC)sc2c1CCCC2 | 8.28 µM (active)
NC(=O)COc1ccccc1C(=O)NC12CC3CC(CC(C3)C1)C2 | inactive
O=C(CSc1nnnn1C1CCCC1)N1CCCCC1 | 0.586 µM (active)
CCOc1ccc(S(=O)(=O)N2CCN=C2Cc2ccccc2)cc1C | inactive
CC1(NC(=O)CCS(=O)(=O)c2ccc(Cl)cc2)CCS(=O)(=O)C1 (stereo not given) | inactive
CN1CCN(S(=O)(=O)c2cccc(C(=O)Nc3cccc(S(N)(=O)=O)c3)c2)CC1 | inactive
O=C(Nc1nnc(S(=O)(=O)N2CCOCC2)s1)c1cccc(Br)c1 | inactive
COC(=O)c1cccc(NC(=O)c2cccc(N3C(=O)CCC3=O)c2)c1 | inactive
O=C(NC(=O)c1ccccc1)Nc1ccccc1O | inactive
Cc1ccc(-n2c(O)c(C=Nc3ccc(S(=O)(=O)Nc4ncccn4)cc3)c3ccccc3c2=O)cc1C | inactive
CC1CCN(c2c(NCc3ccc(C(=O)NCc4ccccc4)cc3)c(=O)c2=O)CC1 | inactive
O=C(CN1CCCCCC1)Nc1c(Cl)cc(Cl)cc1Cl | inactive
COc1cc([C@H](Cc2ccccc2)NC(C)=O)oc(=O)c1 | 2.94 µM (active)
CCCC1C(=O)N2C(N(C)C)=Nc3ccc(C)cc3N2C1=O (stereo not given) | inactive
COc1ccc(S(=O)(=O)Nc2cc(C)on2)cc1NC(C)=O | inactive
CCC(=O)N1CCc2cc(S(=O)(=O)CCC(=O)N3CCN(c4ccccc4F)CC3)ccc21 | inactive
CN(C(=O)c1ccccc1)c1nccnc1C#N | inactive
